Several values for one entry are separate records, joined by “and”; a condition that tells them apart may be missing. Equal entries are not always repeated. The panel holds about 83,000 compounds, 20% with a hit somewhere; the sample as a whole holds those more often.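 Step 1: grow cells in 96-well plates. Step 2: add test compound at a single concentration. Step 3: incubate 48 h. Step 4: record percent growth.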 Unmarked numbers belong to inactive results. Activity calls are given as the source filed them. Rule for the calls: active = growth percent below 10; inactive = the rest.
Test system: MDA-MB-468 breast
Assay: NCI-60 one-dose screen, 48 h (100 = growth as untreated, 0 = no growth, -100 = all killed)
Conditions: 10 µM unless noted

Row | Structure (SMILES) | growth
1 | COc1cccc(NC(=O)NCCNc2nccc(-c3c(-c4ccc(F)cc4)nc4sccn34)n2)c1 | 94.3%
2 | O=C(Cc1ccc(/C=C/C(=O)c2ncc[nH]2)cc1)Nc1ccc(Br)cc1 | 19.6%
3 | CC(=O)OCC1SC(OC(C)=O)C(NC(=O)/C=C/CCl)C(OC(C)=O)C1OC(C)=O (centres undefined) | 98.5%
4 | CCc1ccc(Oc2c(-c3ccc(OCc4ccc(Cl)cc4)cc3O)n[nH]c2C(F)(F)F)cc1 | 13.1%
5 | O=C(Nc1cccc(Cl)c1)Nc1cc(C(F)(F)F)ccc1Cl | 1.29% (active)
6 | Nc1[nH]nc2nc(-c3ccccc3)n3c4ccccc4nc3c12 | 88.7%
7 | COc1cc(C2CC(=O)Nc3c2cnn3Cc2ccco2)cc2c1OCCO2 (centres undefined) | 73.8%
8 | O=c1c2sc3ncc(Br)cc3c2ncn1-c1cccc(Cl)c1 | 89.8%
9 | C/C(=N\OC(=O)Nc1cccc(Cl)c1)c1ccccc1 | 75.1%
10 | OC(COc1cccc2ccccc12)CN1CCN(c2ccc(Cl)cc2)CC1 (centres undefined) | 58.7% and 96.8%
11 | CNC(=O)c1c(NC(=O)c2ccc(C(C)C)cc2)sc2c(CN(C)C)c(O)ccc12 | 86.3%
12 | CN(C)c1ccc(/C=N/N=C(\C#N)[S][Sn]([Cl])([c]2ccccc2)[c]2ccccc2)cc1 | -76.8% (active)
13 | CC1(C)C(N)=Nc2cc(OCCCN3Cc4ccccc4C3)c(OCC3CC3)cc21 | 47.3%
14 | CCC(=O)c1ccc(O)c(OC)c1 | 103%
15 | O=C(OC(CO)C(=O)NC12CC3CC(CC(C3)C1)C2)c1ccc(Cl)cc1 (centres undefined) | 95.3%
16 | C=C(C)[C@@H]1CC[C@]2(CN)CC[C@]3(C)[C@H](CC[C@@H]4[C@@]5(C)CCCNC(C)(C)[C@@H]5CC[C@]43C)[C@@H]12 | -65.5% (active)
17 | COc1cc(/C=C/C(=O)/C=C/c2cc(OC)c3c(c2OC)OCO3)c(OC)c2c1OCO2 | 23.1%
18 | CCN(CC)CCCC(CNc1ccnc2cc(Cl)ccc12)c1ccc(Cl)cc1 (centres undefined) | -78.1% (active) and -70.5% (active)
19 | Cc1cc(C)cc(NCCC#N)c1 | 107%
20 | c1ccc(-c2ccc(-c3nc4ccccc4[nH]3)cc2)cc1 | 87%

Row | Structure (SMILES) | growth
21 | Cc1c(C(C)(C)C)cc(C(C)(C)C)c2c1CN(C)CO2 | 122%
22 | Cn1ncc(CC(=O)O)c1-n1nnc2cc(Cl)ccc2c1=O | 89.5%
23 | CCCCCCCC/C=C\CCCCCCCCOc1cccc(CC(=O)NCC[N+]2(C)CCCCC2)c1 | 52.6%
24 | COc1ccc(-c2nc(SCC(C)C)nc(Nc3ccc(C(=O)O)cc3)c2C#N)cc1 | 91.3%
25 | Cc1ccc(-c2nc(N3CCCNCC3)c3oc(-c4ccccc4)nc3n2)cc1 | -76.2% (active)
26 | COc1c(Cl)cc(Cl)c2ccc(C=C3C(=O)NC(=S)NC3=O)nc12 | 108%
27 | CNS(=O)(=O)c1ccc(Cl)c(Cl)c1 | 101%
28 | COc1ccc(Oc2nc(Nc3ccc(N4CCOCC4)nc3)ncc2NC(=O)c2cc(OC)cc(OC)c2)cc1 | 82.1%
29 | C=C(CNCCc1ccc(O)cc1)[C@@H]1CC[C@]2(CO)CC[C@]3(C)[C@H](CC[C@@H]4[C@@]5(C)CCC(NCCO)C(C)(C)[C@@H]5CC[C@]43C)[C@@H]12 (some centres undefined) | -84.3% (active)
30 | O=C(NCCNC(=O)c1ccc(Cl)cc1Cl)c1ccc(Cl)cc1Cl | 104%
31 | CN(C)c1ccc(C2CC(c3ccccc3)=NN2/C=C2\SC(=O)NC2=O)cc1 (centres undefined) | 100%
32 | c1nc(N2CCOCC2)c2[nH]ccc2n1 | 108%
33 | C1=CN2CC(c3ccccc3)=NNC2c2ccccc21 (centres undefined) | 82.5%
34 | CN1C2CCC1/C(=C\c1ccc(Cl)cc1)C(=O)/C2=C/c1ccc(Cl)cc1 | 59.1%
35 | CCOC(=O)c1c(C)nc2c(c1N)/C(=C/c1cccs1)C(=O)N2c1ccc(OC)cc1 | 28.2%
36 | CC/C(=C(/c1ccc(O)cc1)c1ccc(OCCN2CCCCCC2)cc1)c1ccc(Cl)cc1 | 38.6%
37 | Cc1ccc2nc3nc4ccc[nH]c4cc3c2c1 | -57.7% (active)
38 | C/C(Cc1ccc(Cl)cc1)=C(/c1ccc(Cl)cc1)c1ccc(OCCN(C)C)cc1 | 17.2%
39 | COc1cc(OC)c(/C=C/S(=O)(=O)Cc2ccc(OC)c(NCC(=O)O)c2)c(OC)c1 | -4.64% (active)

— PubChem BioAssay (NCI)
